# Reference: PubChem BioAssay AID1159580 (chemical genetic matrix, 2015)
# Where “and” joins values, the source holds several entries; their conditions need not be identical. Identical values can stand only once. Among all 5,500 compounds or so, about 2,000 (36%) were called active. Inconclusive results (about 18%) are left out. Rule as the data show it: active = normalized growth mostly below about 0.91 (no sharp cut-off); inconclusive = no clear call, values can overlap the other calls; inactive = mostly above about 0.92. This is one part of the list.
# Test: chemical genetic growth profiling, strain panel (AID 1159580);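 also: tested at 20 µM; growth read once vehicle control cultures reached saturation at 30 °C; 1 = growth at the plate median or of vehicle wells; lower values mean less growth of the strain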
# Settings: S. cerevisiae deletion strains, growth OD
smiles,measurement,setting,value
O=C(CCCN1CCC(O)(c2ccc(Cl)cc2)CC1)c1ccc(F)cc1,normalized growth,"locus YAL013W, strain DEP1, stronger effect = lower value",0.797 (active)
same,normalized growth,"locus YAL021C, strain ccr4, stronger effect = lower value",0.903 (active)
same,normalized growth,"locus YAL026C, strain drs2, stronger effect = lower value",0.0861 (active)
same,normalized growth,"locus YAL030W, strain snc1, stronger effect = lower value",0.991 (inactive)
same,normalized growth,"locus YAL040C, strain CLN3, stronger effect = lower value",1.02 (inactive)
same,normalized growth,"locus YBL061C, strain skt5, stronger effect = lower value",0.951 (inactive)
same,normalized growth,"locus YBR009C, strain hhf1, stronger effect = lower value",0.889 (active)
same,normalized growth,"locus YBR021W, strain FUR4, stronger effect = lower value",0.535 (active)
same,normalized growth,"locus YBR023C, strain chs3, stronger effect = lower value",0.919 (inactive)
same,normalized growth,"locus YBR171W, strain sec66, stronger effect = lower value",1.03 (inactive)
same,normalized growth,"locus YBR229C, strain ROT2, stronger effect = lower value",0.981 (inactive)
same,normalized growth,"locus YBR231C, strain swc5, stronger effect = lower value",0.815 (active)
same,normalized growth,"locus YBR279W, strain paf1, stronger effect = lower value",0.918 (active)
same,normalized growth,"locus YCL011C, strain gbp2, stronger effect = lower value",0.948 (inactive)
same,normalized growth,"locus YCL016C, strain dcc1, stronger effect = lower value",0.902 (active)
same,normalized growth,"locus YCL029C, strain bik1, stronger effect = lower value",0.945 (inactive)
same,normalized growth,"locus YCL061C, strain MRC1 (second series), stronger effect = lower value",0.979 (inactive)
same,normalized growth,"locus YCL061C, strain MRC1, stronger effect = lower value",1.01 (inactive)
same,normalized growth,"locus YCL069W, strain vba3, stronger effect = lower value",0.985 (inactive)
same,normalized growth,"locus YCR088W, strain abp1, stronger effect = lower value",1.03 (inactive)
same,normalized growth,"locus YDL005C, strain med2, stronger effect = lower value",1.03 (inactive)
same,normalized growth,"locus YDL035C, strain GPR1, stronger effect = lower value",0.803 (active)
same,normalized growth,"locus YDL040C, strain nat1, stronger effect = lower value",1.02 (inactive)
same,normalized growth,"locus YDL074C, strain BRE1, stronger effect = lower value",0.739 (active)
same,normalized growth,"locus YDL101C, strain DUN1, stronger effect = lower value",0.921 (inactive)
same,normalized growth,"locus YDL185W, strain tfp1, stronger effect = lower value",1.01 (inactive)
same,normalized growth,"locus YDL192W, strain arf1, stronger effect = lower value",0.751 (active)
same,normalized growth,"locus YDR001C, strain nth1, stronger effect = lower value",1.04 (inactive)
same,normalized growth,"locus YDR069C, strain doa4, stronger effect = lower value",0.837 (active)
same,normalized growth,"locus YDR101C, strain arx1, stronger effect = lower value",0.904 (active)
same,normalized growth,"locus YDR137W, strain rgp1, stronger effect = lower value",1.04 (inactive)
same,normalized growth,"locus YDR150W, strain NUM1, stronger effect = lower value",0.949 (inactive)
same,normalized growth,"locus YDR159W, strain sac3, stronger effect = lower value",1.02 (inactive)
same,normalized growth,"locus YDR162C, strain NBP2, stronger effect = lower value",0.747 (active)
same,normalized growth,"locus YDR195W, strain ref2",1.46 [resistant] (active)
same,normalized growth,"locus YDR297W, strain sur2, stronger effect = lower value",0.972 (inactive)
same,normalized growth,"locus YDR318W, strain mcm21, stronger effect = lower value",0.838 (active)
same,normalized growth,"locus YDR334W, strain swr1, stronger effect = lower value",1.04 (inactive)
same,normalized growth,"locus YDR335W, strain msn5, stronger effect = lower value",0.984 (inactive)
same,normalized growth,"locus YDR363W, strain ESC2, stronger effect = lower value",0.886 (inactive)
same,normalized growth,"locus YDR388W, stronger effect = lower value",0.413 (active)
same,normalized growth,"locus YDR392W, strain spt3, stronger effect = lower value",0.281 (active)
same,normalized growth,"locus YDR502C, strain sam2, stronger effect = lower value",0.814 (active)
same,normalized growth,"locus YEL003W, strain gim4, stronger effect = lower value",0.909 (active)
same,normalized growth,"locus YEL037C, strain rad23, stronger effect = lower value",0.998 (inactive)
same,normalized growth,"locus YEL061C, strain CIN8 (second series), stronger effect = lower value",1.02 (inactive)
same,normalized growth,"locus YEL061C, strain CIN8, stronger effect = lower value",0.923 (active)
same,normalized growth,"locus YER002W, strain NOP16, stronger effect = lower value",1.01 (inactive)
same,normalized growth,"locus YER015W, strain faa2, stronger effect = lower value",0.987 (inactive)
same,normalized growth,"locus YER016W, strain bim1, stronger effect = lower value",0.943 (inactive)
same,normalized growth,"locus YER110C, stronger effect = lower value",0.977 (inactive)
same,normalized growth,"locus YER111C, strain swi4, stronger effect = lower value",1.02 (inactive)
same,normalized growth,"locus YER155C, strain BEM2 (second series), stronger effect = lower value",0.42 (active)
same,normalized growth,"locus YER155C, strain BEM2, stronger effect = lower value",1.01 (inactive)
same,normalized growth,"locus YER167W, strain BCK2, stronger effect = lower value",0.839 (active)
same,normalized growth,"locus YFR010W, strain ubp6, stronger effect = lower value",0.867 (active)
same,normalized growth,"locus YGL078C, strain dbp3, stronger effect = lower value",0.978 (inactive)
same,normalized growth,"locus YGL086W, strain mad1, stronger effect = lower value",0.837 (active)
same,normalized growth,"locus YGL167C, strain pmr1, stronger effect = lower value",0.963 (inactive)
same,normalized growth,"locus YGL173C, strain kem1, stronger effect = lower value",0.951 (inactive)
same,normalized growth,"locus YGL227W, strain vid30, stronger effect = lower value",1.05 (inactive)
same,normalized growth,"locus YGL240W, strain doc1, stronger effect = lower value",0.979 (inactive)
same,normalized growth,"locus YGL248W, strain PDE1, stronger effect = lower value",0.661 (active)
same,normalized growth,"locus YGL253W, strain hxk2, stronger effect = lower value",0.859 (active)
same,normalized growth,"locus YGR078C, strain PAC10, stronger effect = lower value",0.855 (inactive) and 0.989 (inactive)
same,normalized growth,"locus YGR135W, strain pre9, stronger effect = lower value",0.73 (active)
same,normalized growth,"locus YGR229C, strain SMI1, stronger effect = lower value",0.324 (active)
same,normalized growth,"locus YGR252W, strain gcn5, stronger effect = lower value",0.368 (active)
same,normalized growth,"locus YHR013C, strain ard1, stronger effect = lower value",0.807 (active)
same,normalized growth,"locus YHR027C, strain rpn1, stronger effect = lower value",0.899 (active)
same,normalized growth,"locus YHR030C, strain SLT2, stronger effect = lower value",0.794 (active) and 0.973 (inactive)
same,normalized growth,"locus YHR079C, strain IRE1 (second series), stronger effect = lower value",0.928 (inactive)
same,normalized growth,"locus YHR079C, strain IRE1, stronger effect = lower value",0.979 (inactive)
same,normalized growth,"locus YHR094C, strain hxt1, stronger effect = lower value",1.03 (inactive)
same,normalized growth,"locus YHR129C, strain ARP1, stronger effect = lower value",0.926 (inactive)
same,normalized growth,"locus YHR142W, strain chs7, stronger effect = lower value",0.85 (active)
same,normalized growth,"locus YHR200W, strain rpn10, stronger effect = lower value",0.98 (inactive)
same,normalized growth,"locus YIL066C, strain RNR3, stronger effect = lower value",0.846 (active)
same,normalized growth,"locus YIL073C, strain SPO22, stronger effect = lower value",1.25 (inactive)
same,normalized growth,"locus YIL125W, strain kgd1, stronger effect = lower value",1.02 (inactive)
same,normalized growth,"locus YIR030C, strain dcg1, stronger effect = lower value",0.979 (inactive)
same,normalized growth,"locus YJL092W, strain hpr5, stronger effect = lower value",0.986 (inactive)
same,normalized growth,"locus YJL095W, strain BCK1 (second series), stronger effect = lower value",0.899 (active)
same,normalized growth,"locus YJL095W, strain BCK1, stronger effect = lower value",0.332 (active) and 0.99 (inactive)
same,normalized growth,"locus YJL115W, strain asf1, stronger effect = lower value",1.01 (inactive)
same,normalized growth,"locus YJL129C, strain trk1, stronger effect = lower value",0.717 (active)
same,normalized growth,"locus YJL134W, strain LCB3, stronger effect = lower value",0.988 (inactive)
same,normalized growth,"locus YJL154C, strain vps35, stronger effect = lower value",1.03 (inactive)
same,normalized growth,"locus YJL164C, strain tpk1, stronger effect = lower value",0.907 (active)
same,normalized growth,"locus YJL166W, strain qcr8, stronger effect = lower value",0.912 (inactive)
same,normalized growth,"locus YJL168C, strain set2, stronger effect = lower value",0.995 (inactive)
same,normalized growth,"locus YJL187C, strain SWE1 (second series), stronger effect = lower value",0.792 (active)
same,normalized growth,"locus YJL187C, strain SWE1, stronger effect = lower value",0.989 (inactive)
